# Inconclusive results are not listed. Where a call stands in place of a potency, no number is given. Calls of active or inactive are those of the source. The call rests on the fitted dose curve; in most records, active means well fitted inhibition curve with a large enough effect; inconclusive means small, poorly fitted or top-dose-only effect; inactive means no such curve, though single readings can be large or run the other way. Where a SMILES comes first, the peptide text is derived from it.
# Test system: Zika virus NS2B-NS3 protease (unlinked complex)
# Test: Primary screen GU Rhodamine qHTS for Zika virus inhibitors: Unlinked NS2B-NS3 protease assay (AID 1347159); further: nearly all actives have a fitted effect of over 60% in size
# Conditions: Recombinant ZIKV NS2B-NS3 protease, Rhodamine110 substrate fluorescence; series mostly up to 107 µM
# Summary of the method: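 A qHTS format was used, with compound concentrations ranging up to 114 microM. Each compound was preincubated with 25 nM NS2B-NS3 protease, and the substrate was then added at 1.5 microM. Curves were fitted with a 4-parameter Hill model.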
Compound,Potency,"activity change, negative = inhibition"
C=C(C)[C@@]1(O)C[C@@]2(C)C(=CC1=O)CC[C@@H](O)[C@@H]2C,inactive,
NC(=O)NCCCC(NC(=O)Cc1ccccc1)C(=O)O (centres undefined),inactive,
COC(=O)C1=CO[C@@H](O[C@@H]2O[C@H](CO)[C@@H](O)[C@H](O)[C@H]2O)[C@H]2[C@@H]1[C@H](O)C[C@]2(C)O,inactive,
OCC1=C[C@@H](O)[C@@H]2C=CO[C@@H](O[C@@H]3O[C@H](CO)[C@@H](O)[C@H](O)[C@H]3O)[C@H]12,inactive,
COC(=O)[C@H](Cc1ccc([N+](=O)[O-])cc1)NC(=O)c1cccc2ccccc12,inactive,
COc1cc(/C=C/C(=O)O[C@H]2C[C@@H]3C(C(=O)O)=CO[C@@H](O[C@@H]4O[C@H](CO)[C@@H](O)[C@H](O)[C@H]4O)[C@@H]3[C@H]2C)ccc1O,inactive,
C/C=C/C1OC2=C(C(=O)OC2(C)O)C(O)C1O (centres undefined),inactive,
Cc1c(O)cc2c(c1O)COC1(O)CCCOC21 (centres undefined),inactive,
CC(C)c1c(NC(=O)Nc2ccc(Cl)cc2)c(=O)n(-c2ccccc2)n1C,inactive,
CC1(C)CC[C@]2(C(=O)O[C@@H]3O[C@H](CO)[C@@H](O)[C@H](O)[C@H]3O)CC[C@]3(C)C(=CCC4[C@@]5(C)CC[C@H](O[C@@H]6O[C@H](C(=O)O)[C@@H](O[C@@H]7O[C@H](CO)[C@@H](O)[C@H](O)[C@H]7O)[C@H](O)[C@H]6O)C(C)(C)C5CC[C@]43C)C2C1 (some centres undefined),inactive,
C/C=C(\C)C(=O)OC1CC2C(CC=C3CC(OC4CC(OC)C(OC5CC(OC)C(OC6CC(OC)C(OC7CC(OC)C(OC8CC(OC)C(OC9OC(CO)C(O)C(O)C9O)C(C)O8)C(C)O7)C(C)O6)C(C)O5)C(C)O4)CCC32C)C2(O)CCC(C(C)=O)C12C (centres undefined),,20.8% [at 19.1 µM] (inactive)
C=C1C(OC(C)=O)C(=O)C2C(C)(C)C(O)CCC2(C)C1CC(OC(C)=O)/C(C)=C/COC(C)=O (centres undefined),inactive,
O=C(O[C@H]1[C@H](Oc2ccc(O)cc2CO)O[C@H](CO)[C@@H](O)[C@@H]1O)c1ccccc1,inactive,
CC1(C)CC[C@]2(C(=O)O[C@@H]3O[C@H](CO)[C@@H](O)[C@H](O)[C@H]3O)CC[C@]3(C)C(=CCC4[C@@]5(C)CC[C@H](OC6OC(C(=O)O)C(OC7OC(CO)C(O)C(O)C7O)C(O)C6O)C(C)(C)C5CC[C@]43C)C2C1 (some centres undefined),inactive,
C=C(C)C(O)COc1ccc(CC(=O)O)cc1 (centres undefined),inactive,
C/C=C1\[C@H](O[C@@H]2O[C@H](CO)[C@@H](O)[C@H](O)[C@H]2O)OC=C(C(=O)O)[C@H]1CC(=O)OCCc1ccc(O)cc1,inactive,
Cc1cc(CO)c(O)c(C(=O)CC2CC(=O)NC(=O)C2)c1,inactive,
CCOC(=O)COc1ccc2c(c1)C[C@@H](NC[C@H](O)c1cccc(Cl)c1)CC2,inactive,
CC(C)=CCC/C(C)=C/CO[C@@H]1O[C@H](CO[C@@H]2O[C@@H](CO)[C@H](O)[C@H]2O)[C@@H](O)[C@H](O)[C@H]1O,inactive,
O=C(O)Cc1cn([C@@H]2OC[C@@H](O[C@@H]3O[C@H](CO)[C@@H](O)[C@H](O)[C@H]3O)[C@H](O)[C@H]2O[C@@H]2O[C@H](CO)[C@@H](O)[C@H](O)[C@H]2O)c2ccccc12,inactive,

Compound,Potency,"activity change, negative = inhibition"
COc1ccc(C2COc3cc(O)ccc3C2)c(O)c1OC (centres undefined),inactive,
Cc1c(NC(=O)N2CCOCC2)ccc2c1c1ccccc1n2C(C)C,inactive,
COc1cc(C(C)=O)ccc1O[C@@H]1O[C@H](CO[C@@H]2OC[C@@H](O)[C@H](O)[C@H]2O)[C@@H](O)[C@H](O)[C@H]1O,inactive,
C=CC(C)(O)CC/C=C(\C)C(=O)O[C@@H]1[C@@H](O)[C@H](OC(C)(C=C)CC/C=C(\C)C(=O)O[C@@H]2O[C@H](CO)[C@@H](O)[C@H](O)[C@H]2O)O[C@H](CO)[C@H]1OC(=O)/C(C)=C/CCC(C)(O)C=C (some centres undefined),inactive,
CC(O)C1CCC2C3CCC4CC(OC5OC(C(=O)O)C(O)C(O)C5O)CCC4(C)C3CCC12C (centres undefined),inactive,
OC[C@@]1(O)CO[C@@H](OC[C@H]2O[C@@H](Oc3ccccc3)[C@H](O)[C@@H](O)[C@@H]2O)[C@@H]1O,inactive,
CC1(C)CC(NC(=O)C(=O)Nc2ccc(Cl)cc2)CC(C)(C)N1,inactive,
C=C[C@@](C)(CCC=C(C)C)O[C@@H]1O[C@H](CO[C@@H]2OC[C@H](O)[C@H](O)[C@H]2O)[C@@H](O)[C@H](O)[C@H]1O,inactive,
COc1ccc(-n2[nH]c3c(cnc4ccccc43)c2=O)cc1,inactive,
COc1cc(C2OCC3(O)C(c4ccc(O[C@@H]5O[C@H](CO)[C@@H](O)[C@H](O)[C@H]5O)c(OC)c4)OCC23O)ccc1O (some centres undefined),inactive,
O=C(CCCCC1CCCCC1)N1CCC(c2cnc[nH]2)CC1,inactive,
COc1ccc(CCc2nc3cc(-c4c(C)noc4C)ccc3n2C[C@H](C)N2CCOCC2)cc1Cl,inactive,
CCOc1nc2c(N)ncnc2n1CC,inactive,
C[C@@H]1O[C@@H](O[C@@H]2[C@@H](O)[C@H](O[C@@H]3[C@@H](O)[C@@H](O)[C@H](O[C@H]4[C@H](OC(=O)[C@]56CCC(C)(C)C[C@H]5C5=CCC7[C@@]8(C)C[C@H](O)[C@H](O[C@@H]9O[C@H](C(=O)O)[C@@H](O)[C@H](O)[C@H]9O)[C@@](C)(CO)C8[C@H](O)C[C@@]7(C)[C@]5(C)C[C@H]6O)O[C@@H](CO)[C@@H]4O)O[C@H]3C)OC[C@H]2O)[C@H](O)[C@H](O)[C@H]1O (some centres undefined),,24.9% [at 19.1 µM] (inactive)
O=C(O)C(Cc1ccccc1)NC(=O)C1CCCN1 (stereo not drawn) (H-Pro-Phe-OH; configuration not given here),inactive,
COC(=O)C1=CO[C@@H](O[C@@H]2O[C@H](CO)[C@@H](O)[C@H](O)[C@H]2O)[C@@H]2[C@@H](C(=O)O)CC[C@H]12,inactive,
CC(C)[C@@](O)(c1ccc2cc(OC(F)F)c(OC(F)F)cc2c1)c1cn[nH]n1,inactive,
C=C(C(=O)O)C1CC(O)C2(C)CCCC(C)(O)C2C1 (centres undefined),inactive,
C[C@]1(O)CC[C@@H]2C(C(=O)O)=CO[C@@H](O[C@@H]3O[C@H](CO)[C@@H](O)[C@H](O)[C@H]3O)[C@@H]21,inactive,
